# Whole data set: some 39,000 sequences, median “fluorescence intensity (a.u.)” near 4,300, cut for the highest 2% near 39,000. The sample as a whole holds a higher share of the highest values than the screen did.
# Biological target: T1, OsSMF1 (Oryza sativa, UniProt Q6ZLB0 1-436)
# T1 sequence: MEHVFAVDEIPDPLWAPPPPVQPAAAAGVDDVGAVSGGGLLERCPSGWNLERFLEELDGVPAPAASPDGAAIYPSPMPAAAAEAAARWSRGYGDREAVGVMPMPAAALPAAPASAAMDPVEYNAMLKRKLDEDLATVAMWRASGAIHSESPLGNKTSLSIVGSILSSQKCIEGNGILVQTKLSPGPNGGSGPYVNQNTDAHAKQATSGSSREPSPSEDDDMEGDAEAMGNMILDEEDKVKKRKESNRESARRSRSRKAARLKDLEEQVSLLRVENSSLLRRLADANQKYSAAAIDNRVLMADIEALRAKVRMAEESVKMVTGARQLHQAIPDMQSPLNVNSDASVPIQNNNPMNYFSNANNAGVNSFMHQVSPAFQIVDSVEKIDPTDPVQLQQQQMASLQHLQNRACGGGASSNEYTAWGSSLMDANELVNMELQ
# Test: protein-binding microarray (RPBM); PBS, 2% BSA, 51.3 ng/ul salmon testes DNA, 50 uM zinc acetate, 200 nM TF, 25 C, 1 h; high values mean tight binding
# Conditions: protein: recombinant; tags: N-terminal polyhistidine and DsRed monomer fusion (pET32a); chain copies: 2; label: CyDye5-dUTP incorporated in the synthesized complementary strand; 3' TTTTT single-stranded linker to array surface; dsDNA, one strand shown
# Outline: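 Using Ni–NTA, transcription factors fused N-terminally to polyhistidine and DsRed were purified after expression in E. coli BL21-CodonPlus. These were incubated at 200 nM with a blocked, double-stranded custom Agilent array for 1 h at 25 °C in a buffer containing 50 µM zinc acetate, and the array was washed. The binding signal is per-feature fluorescence intensity (arbitrary units) on an Axon 4000B scanner.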
row,Sequence,binding signal
1,GCCGCTGCACCGCCCCAGCCTCCTCCTCCCCACCGATGCCCGGAGTCACCTAGTGCAG,3150 fluorescence intensity (a.u.)
2,GGCCGCGTAGGCGCCACATCAGCCAAAACCACCATCAAAACGGAGTCACCTAGTGCAG,4590 fluorescence intensity (a.u.)
3,AATTGTTTACTGATCTTTGCGTTAATGATGATTGTGCCCTCGGAGTCACCTAGTGCAG,3160 fluorescence intensity (a.u.)
4,GAGTATTTGGCATGGTTGTAGCGTTGGTGACCTGAGTCATCGGAGTCACCTAGTGCAG,7270 fluorescence intensity (a.u.)
5,CATCCATCCGGTCAAAGCAGCCGGCCACGTGGCGTGTCCCCGGAGTCACCTAGTGCAG,28100 fluorescence intensity (a.u.)
6,CTTCTTCTTGTGATGCTTATATATGACTATGTATGTAGTGCGGAGTCACCTAGTGCAG,3940 fluorescence intensity (a.u.)
7,GCCCGGAAGCTAGCGCCTCGTCGACTTGGGCGGCGGCTGACGGAGTCACCTAGTGCAG,18000 fluorescence intensity (a.u.)
8,AGGGCTATCTGCTATCTCATCTTGTATGACAAAGATTGATCGGAGTCACCTAGTGCAG,65500 fluorescence intensity (a.u.)
9,TTACAGGATTATATATCATGTTTATCTATTCGTCTTACTACGGAGTCACCTAGTGCAG,39500 fluorescence intensity (a.u.)
10,AGAGCAAGGCGCCGGTGGTGCTCATCAAGCCGTCGGCGACCGGAGTCACCTAGTGCAG,63100 fluorescence intensity (a.u.)
11,ACCAACAAGGTCGTCGCCGACGACGCCGACGCCGACGCCGCGGAGTCACCTAGTGCAG,27600 fluorescence intensity (a.u.)
12,ATCGCCCCGCTGACCGCCTCCTCCCGCGGCTGTCCGAGCGCGGAGTCACCTAGTGCAG,41300 fluorescence intensity (a.u.)
13,AATCGATTCGAAATCCACACCGCTACTACGGCTAATTACGCGGAGTCACCTAGTGCAG,3870 fluorescence intensity (a.u.)
14,CACCACCACCACGACGCCAACGTCAACGGCGAGGACCAAGCGGAGTCACCTAGTGCAG,3270 fluorescence intensity (a.u.)
15,AGCGGTTTCGCTGACGTGGCGGTTAGGTGGCATTTGAATTCGGAGTCACCTAGTGCAG,23800 fluorescence intensity (a.u.)
16,ACACTATGATTATAATATATTTACATGTGTGAATTGTTTACGGAGTCACCTAGTGCAG,3640 fluorescence intensity (a.u.)
17,CGCGATCCTGACAGTATATTCTATCTTTGACACAGTCTGACGGAGTCACCTAGTGCAG,3320 fluorescence intensity (a.u.)
18,TCCCAATTGACTAGAGGATGCTTCAGAGATGAAAACATGGCGGAGTCACCTAGTGCAG,3190 fluorescence intensity (a.u.)
19,CCTTTCCCTCTCCACTCTCCACCATCCTCTGCAGCTGACTCGGAGTCACCTAGTGCAG,3330 fluorescence intensity (a.u.)
20,GTCAAAACCGCCACGTAGACGCCACGTCATCGAAACCGCCCGGAGTCACCTAGTGCAG,40400 fluorescence intensity (a.u.)
21,CGGCGCCTAGACTGCGTATCGTAGCTGTCGAACGTGTCGTCGGAGTCACCTAGTGCAG,3640 fluorescence intensity (a.u.)

row,Sequence,binding signal
1,CGATATACGTACACATGTGACATGACGTAATTTTACATCCCGGAGTCACCTAGTGCAG,4320 fluorescence intensity (a.u.)
2,TTATATACTCCCTCTTTCCACGTAAGTTACATTTATTACTCGGAGTCACCTAGTGCAG,7340 fluorescence intensity (a.u.)
3,CTTCTAGCTGACACCTGTGCGCCGCCGCCTAATTTCAACTCGGAGTCACCTAGTGCAG,3930 fluorescence intensity (a.u.)
4,TACTAATTTAATCCCCTTTGATCTGCTGACTGGTTTACTACGGAGTCACCTAGTGCAG,5140 fluorescence intensity (a.u.)
5,AAAATGGAGAGAAGAGGAAGGGACAGATGACGTGGCATCCCGGAGTCACCTAGTGCAG,48900 fluorescence intensity (a.u.)
6,GTCCATATATCCGATGTGACACGCCAACACTTTTCGTATCCGGAGTCACCTAGTGCAG,4090 fluorescence intensity (a.u.)
7,GAATTAGCTTGATTGACAGAAACAAATGGCTACAACTACACGGAGTCACCTAGTGCAG,65500 fluorescence intensity (a.u.)
8,ACAAATTATAAGTAACAAACTTTTGTGACGTATAGTAGCCCGGAGTCACCTAGTGCAG,4440 fluorescence intensity (a.u.)
9,CTGGTCGGCGCGGGCACGCGCTTGCGGAGGCTGGGGAGTCCGGAGTCACCTAGTGCAG,39700 fluorescence intensity (a.u.)
10,TTTGCCTACTCATCACCACATGTATAAAGTGTAAACTTTACGGAGTCACCTAGTGCAG,5240 fluorescence intensity (a.u.)
11,CCATGTAAGTGCCACGTCAACGCCACGTGGATCGAAGACTCGGAGTCACCTAGTGCAG,55500 fluorescence intensity (a.u.)
12,ATCCTTCATTATGTTAGAGTACCACATGGGAAGTCGAGACCGGAGTCACCTAGTGCAG,3750 fluorescence intensity (a.u.)
13,AGACCACATAGAATGGAAGCGTCATCAGTTTCCACGCAATCGGAGTCACCTAGTGCAG,6480 fluorescence intensity (a.u.)
14,CGGCCCAGCAGGCGAGCGTGACGTGGACCGGTCGTTTCGCCGGAGTCACCTAGTGCAG,5650 fluorescence intensity (a.u.)
15,GCCGTGAACCAAAGCTCTTGCCGTGCTGTGCCGTGCCGGTCGGAGTCACCTAGTGCAG,3220 fluorescence intensity (a.u.)
16,CGAATCTTTTGAGCCTAATTAATCTATCATTAGCACATGTCGGAGTCACCTAGTGCAG,3170 fluorescence intensity (a.u.)
17,GTCGTGTCGGCTGCCGATTACACTATCGGCAGTGCAGCCGCGGAGTCACCTAGTGCAG,4270 fluorescence intensity (a.u.)
18,TCTTTCGTCGCAATGCCACGCCATCATCGATCCCTTTCCTCGGAGTCACCTAGTGCAG,14800 fluorescence intensity (a.u.)
19,ATACTATGTTAATTTGTCTGTGTCCTAATGACGCACCATACGGAGTCACCTAGTGCAG,4820 fluorescence intensity (a.u.)
20,AGCGTCACCTCAATGCCACGTGTGATAAAGACCTAGTTAACGGAGTCACCTAGTGCAG,17200 fluorescence intensity (a.u.)
21,CTCTCCCAGCGGTAATGGAGGGCGGTTTTGCTGACGTGGCCGGAGTCACCTAGTGCAG,58300 fluorescence intensity (a.u.)

# Source: publication PMC7819943, “Rice protein-binding microarrays: a tool to detect cis-acting elements near promoter regions in rice”
